Test systems include BT-549 breast; MDA-MB-435 melanoma; SW-620 colon; MCF7 breast; HCT-116 colon; HCC-2998 colon; KM12 colon.
Common to all, as to assay: NCI-60 one-dose screen, 48 h (100 = growth as untreated, 0 = no growth, -100 = all killed)
Common to all, as to settings: 10 µM unless noted

The text below walks through data of PubChem BioAssay (NCI).

Molecules are shown by their SMILES. The panel holds about 83,000 compounds, 20% with a hit somewhere; the sample as a whole holds those more often.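 The test compound was applied at a single concentration to cells in 96-well plates for 48 hours, and percent growth was recorded.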 Unmarked numbers belong to inactive results. Active and inactive are the calls of the source. Rule for the calls: active = growth percent below 10; inactive = the rest.

Consider `O=[N+]([O-])c1ccc(NS(=O)(=O)c2ccccc2)c2ccccc12`, for which the growth with BT-549 breast is 37.2%; with MDA-MB-435 melanoma it was 36.8%; in the experiment with SW-620 colon, 49.6%; in the experiment with MCF7 breast it was 42.3%; in the experiment with HCT-116 colon it was 44.6%; in the experiment on HCC-2998 colon it was 36.7%. The growth in the experiment on KM12 colon was 40.1%.
Regarding `CC(C)(C)NC(C1=CC(C)(C)c2ccccc2C1=O)c1ccccc1` (stereo unspecified), the growth with BT-549 breast was -32.9% (active); in the experiment on MDA-MB-435 melanoma, -25.4% (active); with SW-620 colon, -82.3% (active); in the experiment with MCF7 breast, -63.6% (active); in the experiment on HCT-116 colon, -99.5% (active); in the experiment on HCC-2998 colon, -31.3% (active). In addition, the growth in the experiment with KM12 colon was -29.2% (active).
Turning to `CCOc1ccc(NC2=C(Cl)C(=O)c3ccccc3C2=O)cc1`, the growth is 77.6% with BT-549 breast; 67.1% with MDA-MB-435 melanoma; -51.3% (active) with SW-620 colon; 46.1% with MCF7 breast; 80.6% in the experiment with HCT-116 colon; 57.7% in the experiment with HCC-2998 colon. In addition, in the experiment on KM12 colon, the growth is 72.9%.
For the molecule `Cc1cn(C2CC(N=[N+]=[N-])C(COP(=O)(O)OP(=O)(O)OP(=O)(O)O)O2)c(=O)[nH]c1=O` (stereo unspecified), the growth with BT-549 breast is 115%; with MDA-MB-435 melanoma it was 107%; with SW-620 colon, 109%; in the experiment on MCF7 breast it was 104%; in the experiment on HCT-116 colon it was 94.1%; with HCC-2998 colon it was 97.6%. Moreover, in the experiment with KM12 colon, the growth is 108%.
In the case of `COc1cc(C(=O)NNC(=O)c2ccccc2C(=O)O)cc(OC)c1OC`, the growth was 58.4% in the experiment with BT-549 breast; 60.4% with MDA-MB-435 melanoma; 36.9% in the experiment with SW-620 colon; 30.1% with MCF7 breast; 29% with HCT-116 colon; 68.5% in the experiment with HCC-2998 colon. Also, in the experiment on KM12 colon, the growth is 36.9%.
Consider `Nc1nc(Cl)cc(NCCCCNc2cc(Cl)nc(N)n2)n1`, for which the growth was 99.9% in the experiment on BT-549 breast; 124% in the experiment on MDA-MB-435 melanoma; 112% in the experiment with SW-620 colon; 109% with MCF7 breast; 102% with HCT-116 colon; 103% in the experiment on HCC-2998 colon. Also, the growth in the experiment on KM12 colon was 113%.
Take `c1coc(CSc2ncnc3nc[nH]c23)c1`: the growth in the experiment with BT-549 breast was 120%; with MDA-MB-435 melanoma it was 116%; in the experiment with SW-620 colon, 97.9%; in the experiment on MCF7 breast it was 89.9%; in the experiment on HCT-116 colon it was 97.7%; in the experiment with HCC-2998 colon, 107%. Also, the growth in the experiment with KM12 colon is 102%.
For `Cc1c(Cl)ccc2c(C(=O)Cl)cc(-c3ccccc3)nc12`, the growth in the experiment on BT-549 breast is 94.8%; with MDA-MB-435 melanoma, 98.3%; in the experiment with SW-620 colon, 97.5%; with MCF7 breast it was 87.6%; with HCT-116 colon, 102%; in the experiment on HCC-2998 colon, 109%. The growth in the experiment on KM12 colon is 102%.
Consider `CN1CCN(CC(O)COc2c(Br)c(Br)c(Br)c3c2OC(C)(C)C3)CC1` (stereo unspecified), for which the growth in the experiment with BT-549 breast is 78.4%; in the experiment with MDA-MB-435 melanoma it was 18.7%; with SW-620 colon, 47.3%; with MCF7 breast it was 59.5%; in the experiment on HCT-116 colon, 20.7%; with HCC-2998 colon, 12.4%. Moreover, the growth in the experiment with KM12 colon is 57.2%.
On to `CCOc1ccc(NC(=O)Nc2cc(C(C)C)ccc2C)cc1`, for which the growth with BT-549 breast was 114%; in the experiment with MDA-MB-435 melanoma, 85%; in the experiment on SW-620 colon, 91.1%; in the experiment on MCF7 breast it was 111%; in the experiment on HCT-116 colon it was 36.3%; in the experiment on HCC-2998 colon, 59.8%. The growth in the experiment with KM12 colon is 75.4%.
As to `COc1ccccc1NC(=O)COc1ccc(/C=C2/Oc3cc4occc4c(OC)c3C2=O)cc1OC`, the growth was 93% with BT-549 breast; 107% with MDA-MB-435 melanoma; 111% with SW-620 colon; 99.4% with MCF7 breast; 102% in the experiment on HCT-116 colon; 106% in the experiment on HCC-2998 colon. The growth in the experiment with KM12 colon is 97.8%.
On to `O=C(O)c1ccc(-n2cc(/C=N/Nc3ccccc3F)c(-c3ccc(O)cc3)n2)cc1`, for which the growth in the experiment with BT-549 breast was 80.3%; with MDA-MB-435 melanoma, 74.8%; in the experiment on SW-620 colon, 61.8%; in the experiment with MCF7 breast it was 73.7%; with HCT-116 colon, 71.2%; with HCC-2998 colon, 86.4%. The growth in the experiment on KM12 colon was 57.9%.
As to `FC(F)(F)c1cn(CCN2CCOCC2)c2ncnc(Cl)c12`, the growth in the experiment on BT-549 breast is 93.6%; with MDA-MB-435 melanoma it was 56.5%; with MCF7 breast it was 97.5%; in the experiment on HCT-116 colon it was 15.4%; with HCC-2998 colon, 75.2%; with KM12 colon, 101%.
On to `C[C@H]1C=C(C[C@@H](O)CCCCCCCCCC[C@@H](O)[C@H]2CCC(=O)O2)C(=O)O1`, for which the growth in the experiment with BT-549 breast is 112%; with MDA-MB-435 melanoma, 113%; in the experiment with SW-620 colon, 99.9%; in the experiment with MCF7 breast, 118%; in the experiment on HCT-116 colon, 87.9%; with HCC-2998 colon it was 97.7%. Further, the growth in the experiment with KM12 colon is 105%.
`COc1ccc(/C=C/C(=O)c2ccc(-n3cc(CN4CCN(c5cc6c(cc5F)c(=O)c(C(=O)O)cn6C5CC5)CC4)nn3)cc2)cc1OC`: the growth in the experiment on BT-549 breast was 51%; in the experiment with MDA-MB-435 melanoma it was 5.4% (active); in the experiment with SW-620 colon it was 9.41% (active); with MCF7 breast, 16.1%; in the experiment with HCT-116 colon, -39.5% (active); in the experiment on HCC-2998 colon, -39.7% (active). For the same molecule, the growth in the experiment on KM12 colon was 8.81% (active).
For `CC(C)CCC[C@@H](C)[C@H]1CC[C@H]2[C@@H]3CC=C4N(c5ccccc5)C(=O)CC[C@]4(C)[C@H]3CC[C@]12C`, the growth with MDA-MB-435 melanoma is 100%; with SW-620 colon it was 99.8%; with MCF7 breast, 89.5%; in the experiment with HCT-116 colon, 99.2%; in the experiment with HCC-2998 colon, 102%; in the experiment on KM12 colon, 105%.
In the case of `O=C(O)c1ccc(-n2cc(/C=N/Nc3ccc(Cl)cc3)c(-c3ccc(F)c(F)c3)n2)cc1`, the growth is 70% with BT-549 breast; 86.5% in the experiment on MDA-MB-435 melanoma; 61.3% in the experiment on SW-620 colon; 46.5% in the experiment on MCF7 breast; 47.5% with HCT-116 colon; 82.6% with HCC-2998 colon. Besides, the growth in the experiment on KM12 colon was 69.2%.
For `COc1ccc2c(c1)OC(N)=C(C#N)C2c1ccc(F)cc1` (stereo unspecified), the growth was 20.1% in the experiment on BT-549 breast; -4.14% (active) with MDA-MB-435 melanoma; 18.6% in the experiment on SW-620 colon; 18.1% in the experiment with MCF7 breast; 24.9% with HCT-116 colon; 54.5% in the experiment with HCC-2998 colon. In addition, in the experiment on KM12 colon, the growth is 26.4%.
Take `Cc1cc(SCc2ccc(Cl)cc2Cl)nc(SCc2ccc(Cl)cc2Cl)n1`: the growth was 106% with BT-549 breast; 97.2% in the experiment with MDA-MB-435 melanoma; 92.8% in the experiment with MCF7 breast; 95.9% in the experiment on HCT-116 colon; 100% in the experiment on HCC-2998 colon; 97.4% in the experiment with KM12 colon.
On to `CCc1ccc(C2=C/C(=C/c3ccc(Cl)cc3)C(=O)N2CCc2ccc(S(N)(=O)=O)cc2)cc1`, for which the growth was 38% with BT-549 breast; 36.7% in the experiment with MDA-MB-435 melanoma; 25.2% in the experiment with SW-620 colon; 6.29% (active) in the experiment on MCF7 breast; 13.6% in the experiment with HCT-116 colon; 24.8% in the experiment with HCC-2998 colon. For the same molecule, the growth in the experiment with KM12 colon is 18.8%.
`Cc1cc[n+](CCCC[n+]2ccc(C)cc2)cc1`: the growth was 102% with MDA-MB-435 melanoma; 103% with SW-620 colon; 96.3% in the experiment with MCF7 breast; 100% with HCT-116 colon; 103% with HCC-2998 colon; 90.5% with KM12 colon.
On to `NC(=NCCCOc1ccc(F)cc1)Nc1ccc(Cl)c(Cl)c1`, for which the growth is 91.2% in the experiment with BT-549 breast; 79% in the experiment on MDA-MB-435 melanoma; 60.4% in the experiment on SW-620 colon; 18.1% in the experiment on MCF7 breast; 45.6% in the experiment on HCT-116 colon; -45.7% (active) with HCC-2998 colon. Moreover, the growth with KM12 colon was 76.5%.
For the molecule `COC(=O)c1ccc2c(c1)Oc1ccc(Cl)cc1-c1cc(C)nn1-2`, the growth in the experiment on BT-549 breast was 96%; with MDA-MB-435 melanoma it was 97.5%; in the experiment on SW-620 colon, 68.5%; in the experiment with MCF7 breast it was 79.4%; in the experiment with HCT-116 colon, 44%; in the experiment with HCC-2998 colon it was 100%. The growth in the experiment on KM12 colon was 87.7%.
Consider `c1ccc(CNCCN(CCNCc2ccccn2)Cc2ccc3ccccc3c2)nc1`, for which the growth in the experiment on BT-549 breast is 30.3%; in the experiment on MDA-MB-435 melanoma, 11.4%; in the experiment on SW-620 colon, 13%; in the experiment with MCF7 breast, 3.36% (active); with HCT-116 colon, -9.29% (active); in the experiment on HCC-2998 colon, -18.3% (active). The growth in the experiment with KM12 colon is 12.5%.
`CCCCOc1nc2ccc(Cl)cc2cc1/C=C/C(=O)/C=C/c1ccc(OC)cc1`: the growth was 93.6% in the experiment with BT-549 breast; 9.64% (active) in the experiment with MDA-MB-435 melanoma; 30.7% with MCF7 breast; -25.4% (active) in the experiment on HCT-116 colon; 92.7% with HCC-2998 colon; 84% in the experiment with KM12 colon.
In the case of `COc1ccccc1S(=O)(=O)Nc1ccc2c3c(cc(-c4cnn(C)c4)nc13)C(=O)N2C`, the growth in the experiment with BT-549 breast was 62.6%; in the experiment with MDA-MB-435 melanoma, 35.2%; in the experiment on MCF7 breast, 16.5%; with HCT-116 colon, 28.2%; in the experiment with HCC-2998 colon it was 48.2%; in the experiment with KM12 colon, 38.2%.
In the case of `Nc1nccc2c1ccn2-c1ccc(NC(=O)Nc2cccc(C(F)(F)F)c2)cc1`, the growth in the experiment with BT-549 breast is 96.5%; in the experiment with MDA-MB-435 melanoma it was 96.6%; with SW-620 colon it was 103%; in the experiment on MCF7 breast it was 86.8%; in the experiment with HCT-116 colon, 76.8%; in the experiment on HCC-2998 colon, 115%. For the same molecule, the growth in the experiment on KM12 colon is 75.1%.
Turning to `CCOC(=O)n1cnc2c(Cl)ncnc21`, the growth in the experiment with MDA-MB-435 melanoma was 111%; in the experiment on SW-620 colon it was 108%; in the experiment on MCF7 breast, 95.2%; in the experiment on HCT-116 colon, 101%; in the experiment on HCC-2998 colon, 2.2% (active); in the experiment on KM12 colon, 107%.
For `COc1ccccc1S(=O)(=O)Nc1ccc2c3c(cc(-c4cnn(C5CC5)c4)nc13)C(=O)N2C`, the growth in the experiment with BT-549 breast is 90%; in the experiment on MDA-MB-435 melanoma, 52.4%; in the experiment on SW-620 colon, 68.5%; with MCF7 breast it was 29.6%; with HCT-116 colon, 60%; in the experiment with HCC-2998 colon, 75.4%. Besides, in the experiment with KM12 colon, the growth was 56.3%.
